# Measured values from PubChem BioAssay AID624256 (NMMLSC, 2012).
# The whole screen tested about 360,000 compounds, of which about 3,700 (1%) were called active. Roughly 2% stayed inconclusive and do not appear here.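 Rule for the calls: active = normalized GFP-positive differentiation at or above the plate's own cutoff, the solvent-only control mean plus 3 SD; inconclusive = no clear call, values can overlap the other calls; inactive = the rest.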 The full list was thinned out, with actives kept by preference.
# Test: HoxA9-arrested leukemia cell differentiation promoters – flow cytometry, MLPCN library, primary screen (AID 624256);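 for GFP+ MAC1+ double positive: cells exposed to compound for four days before flow analysis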;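 for normalized GFP-positive differentiation: cells exposed to compound for four days before flow analysis; 0% = DMSO wells and 100% = fulvestrant positive control at 5 µM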
# Conditions: ER-HoxA9 myeloid progenitors, lysozyme-GFP differentiation, at 10 µM; GFP+ MAC1+ double positive: measured here: differentiation confirmed by MAC1 staining, stronger effect = higher value; normalized GFP-positive differentiation: stronger effect = higher value
Structure (SMILES),GFP+ MAC1+ double positive,normalized GFP-positive differentiation,outcome
O=C1Nc2ccccc2NC(c2ccc3c(c2)OCO3)=C1N(Cc1ccc(F)cc1)C(=O)c1ccco1,0.3%,–,inactive
CC1CCCN(C(=O)c2cc(-c3ccco3)nc3ccccc23)C1 (centres undefined),0.2%,–,inactive
CNC[C@H]1OCc2cnnn2CCCC(=O)N([C@H](C)CO)C[C@@H]1C,0.8%,–,inactive
O=C1c2ccccc2-c2ncnc3c(N4CCOCC4)cc(N4CCOCC4)c1c23,4.8%,41.7% (active),–
CCOC(=O)[C@]12CCC=C1N(Cc1ccccc1)C(=O)[C@H](CC(=O)N1CCCC1)C2,0.9%,–,inactive
CCOC(=O)[C@]12CCCC=C1N(CCC1=CCCCC1)C(=O)[C@H](CC(=O)N1CCOCC1)C2,4.8%,–,inactive
CC(C)OC(=O)C(C#N)c1nc2ccccc2nc1N1CCN(Cc2ccccc2)CC1 (centres undefined),0.7%,12.1% (active),–
COC(=O)[C@]12CCCCC=C1N(Cc1ccc(Cl)cc1Cl)C(=O)[C@H](CC(=O)NCc1cccc3ccccc13)C2,1.1%,–,inactive
CCOC(=O)N1CCN(C(=O)c2cc3c(-c4ccc(Cl)cc4)nn(C)c3s2)CC1,33.3%,83.1% (active),–
COc1ccc(CCN=C2SCC(=O)N2Cc2ccccc2)cc1OC,0.1%,–,inactive
C[C@]12c3[nH]c4ccc(Cl)cc4c3CCN1C(=O)[C@@H](CC(=O)NCCCn1ccnc1)C[C@@H]2C(=O)N1CCOCC1,0.6%,–,inactive
CCC1CCCCN1S(=O)(=O)Cc1ccccc1Cl (centres undefined),3%,98.8% (active),–
CCOc1ccc(C2C3=C(CCCC3=O)N(CC(=O)O)C3=C2C(=O)CCC3)cc1,0.6%,–,inactive
CC(C)(C)NC(=O)NC(=O)COC(=O)CCC1CCCCC1,0.5%,–,inactive
COC(=O)[C@@]12C[C@@H](CC(=O)N3CCCCC3)C(=O)N(Cc3ccc4c(c3)OCO4)C1=CCC(C)(C)C2,1.1%,–,inactive
Cc1cnc(C(=O)N2CCCC(N3CCN(c4ccccc4F)CC3)C2)cn1 (centres undefined),6.8%,–,inactive
O=C(N[C@H]1CC[C@H](CC(=O)N2CCCCC2)O[C@@H]1CO)c1cccc(F)c1,1.6%,–,inactive
CCN(C(=O)COC(=O)c1ccccc1O)c1cccc2ccccc12,0.7%,11.2% (active),–
CCCS(=O)(=O)NC(=O)C1(C)CCCN(C(=O)c2cc(C)on2)C1 (centres undefined),0.6%,–,inactive
CCCCOCCCNC(=O)C[C@@H]1C[C@@]2(C(=O)OCC)CCCC=C2N(CCC2=CCCCC2)C1=O,1.7%,–,inactive
CN1C(=O)c2cccc3c(N)ccc(c23)C1=O,1.9%,96.2% (active),–

Structure (SMILES),GFP+ MAC1+ double positive,normalized GFP-positive differentiation,outcome
CCCOc1ccc(C2=CSC3=NCCN23)cc1Cl,0.8%,–,inactive
O=C1Nc2ccccc2-n2nnnc2C1N1CCN(c2cccc(C(F)(F)F)n2)CC1 (centres undefined),1.4%,–,inactive
O=C(NC1CCCCC1)n1c(=O)oc2cc(S(=O)(=O)N3CCCCC3)ccc21,8.3%,–,inactive
CCOc1ccc(-n2c(SCC(=O)Nc3cc(C(=O)O)ccc3Cl)nc3ccccc3c2=O)cc1,1.1%,–,inactive
COc1ccccc1Cc1c(-c2ccc(Cl)cc2)nc2c3ccccc3ccn12,0.5%,–,inactive
Cc1scc(C(=O)NNC(=S)NCc2ccccc2)c1C,0.2%,–,inactive
CCCCn1nnnc1C(c1cc2ccccc2o1)N(C)Cc1ccc(Cl)c(Cl)c1 (centres undefined),0.9%,–,inactive
C[C@H](NC(=O)CC[C@H]1O[C@@H](n2ccc(=O)[nH]c2=O)[C@H](O)[C@@H]1O)c1cccc2ccccc12,1.1%,–,inactive
Cc1cc(C)nc(SCc2nnc(SCC(=O)OC3CCCCC3)o2)n1,1.3%,–,inactive
c1ccc(COc2nsnc2N2CCOCC2)cc1,2.7%,–,inactive
O=C1NC[C@H](CCCCN2C[C@H](Cc3ccc(O)cc3)N(CC3CCCCC3)C(=O)C2=O)N(CCc2ccccc2)C1=O,0.6%,–,inactive
COC(=O)c1c(C)[nH]c(C(=O)/C=C/c2ccc(Cl)cc2)c1C,0.4%,–,inactive
O=C(Nc1ccc2sc3ccccc3c(=O)c2c1)c1ccccc1Cl,0.3%,12.5% (active),–
Cc1ccc(CSCC(=O)N(C)CC(=O)Nc2cccc(F)c2)cc1,1.2%,–,inactive
COc1ccc(C2CC(c3cccc(OC)c3)=NN2c2ccc(S(N)(=O)=O)cc2)cc1 (centres undefined),8.9%,14.9% (active),–
O=C(/C=C/c1ccc(OCc2c(F)cccc2Cl)cc1)N1CCOCC1,32%,144% (active),–
Cc1nc2c(OCC(=O)C(C)(C)C)cccn2c1N(C)Cc1cccs1,2.1%,–,inactive
CC1CCCCC1NC(=O)COC(=O)Cc1ccc(Cl)cc1 (centres undefined),1.4%,–,inactive
Cc1ccc(NC(=O)CCC(=O)c2ccc(Br)cc2)cc1,0.4%,–,inactive
COc1ccc(C(=O)C(OP(=O)(OC)OC)c2ccccc2OC)cc1 (centres undefined),2%,–,inactive
COc1ccc(CNC(=O)[C@H](Cc2c[nH]c3ccccc23)NC(C)=O)cc1OC,0.3%,–,inactive

Structure (SMILES),GFP+ MAC1+ double positive,normalized GFP-positive differentiation,outcome
CN1CCN(c2ccc3c(c2)OC[C@H](Cc2ccccc2)NS3(=O)=O)CC1,1%,–,inactive
O=C(NC1CCCC1)C1c2ccccc2OCC(=O)N1CC(F)(F)F (centres undefined),0.5%,–,inactive
c1ccc2c(c1)nnn2-c1ccncc1,0.8%,–,inactive
CC(C)(C)CC(=O)Nc1nc(C(N)Cc2ccc(C(F)(F)F)cc2)cs1 (centres undefined),0.2%,–,inactive
COc1ccc2nc(N3CCN(C(=O)c4ccc([N+](=O)[O-])o4)CC3)sc2c1,7.3%,33.6% (active),–
CC1(C)OC(=O)C2=C(C[C@@H](C3CC3)O[C@H]2CCc2cccc(Cl)c2)O1,0.7%,–,inactive
Cc1nn(C)cc1N1C(=O)c2cccc3c(N)ccc(c23)C1=O,4.9%,289% (active),–
O=C(/C=C/c1ccccc1[N+](=O)[O-])OCC(=O)N1CCCC1,0.4%,–,inactive
O=C(NC(c1ccc(-c2ccccc2)cc1)c1cnccn1)C1CCN(CCOc2ccc(Cl)cc2Cl)CC1 (centres undefined),1.7%,–,inactive
Cc1c(C(=O)OCC(=O)N(CCC#N)c2ccccc2)oc2c1ccc1ccccc12,5%,26.9% (active),–
CC(C)C[C@@H]1Cc2[nH][nH]c(=O)c2[C@H](CCc2ccccc2)O1,0.9%,–,inactive
Clc1ccc(-n2nnnc2-c2cnc(-c3ccccn3)nc2-c2cccs2)cc1,0.7%,–,inactive
CN(C)c1cccc(NC(=O)c2ccc(-c3ccc(F)c(F)c3)c3ccoc23)c1,1.3%,–,inactive
COCCCn1cc(CN2CC(N(C)C)CS2(=O)=O)nn1 (centres undefined),0.8%,–,inactive
CCc1nc2c(OCC(=O)C(C)(C)C)cccn2c1N(C)C(=O)c1ccccc1F,0.3%,–,inactive
CC(C)(C)SCCNC(=O)c1cccc([N+](=O)[O-])c1,1.8%,–,inactive
O=C(CN1CCN(c2ccc(Cl)cc2)CC1)c1ccccc1,0.3%,–,inactive
CCc1noc(C)c1C(=O)OCC(=O)c1ccc(NC(=O)CC(C)C)cc1,1.1%,–,inactive
Cc1cc(C)cc(OCC(=O)NNC(=O)c2cc3ccccc3oc2=O)c1,0.7%,–,inactive
O=C(C(=O)N1CCC(c2ccccc2)CC1)c1ccccc1,2.1%,–,inactive
Cc1ccc(Nc2nc(N)nc(CSc3nnc(C)s3)n2)cc1,0.4%,–,inactive

Structure (SMILES),GFP+ MAC1+ double positive,normalized GFP-positive differentiation,outcome
CSc1ncccc1C(=O)NC1CCCCCC1,4.7%,171% (active),–
CC(C)C1C(=O)N(Cc2cn(CCC3OCCO3)nn2)CCS(=O)(=O)N1Cc1ccc(-c2ccccc2C(F)(F)F)cc1 (centres undefined),1.5%,–,inactive
CCSc1nc(-c2ccc(OC)cc2)cc(-c2ccc(OC)cc2)c1C#N,7.7%,–,inactive
CCOC(=O)N1CCN(C(=O)C[C@@H]2C[C@@]3(C(=O)OC)CC(C)(C)CC=C3N(Cc3ccco3)C2=O)CC1,1.2%,–,inactive
O=C(Nc1cccc2ccccc12)c1[nH]c(-c2ccccc2)c2c1C(=O)N(C1CC1)C2=O,1.2%,–,inactive
S=C(NCCCc1cnc[nH]1)NCCCN(Cc1ccc(Cl)c(Cl)c1)c1ccc(Br)cn1,1.1%,–,inactive
Cn1c(CCC(=O)OCC(=O)NCc2ccccc2Cl)nc(=O)c2ccccc21,34.4%,369% (active),–
OCCC#Cc1ccc(N2C(c3ccsc3)=Cc3ccc(F)cc3C2c2c[nH]c3ccccc23)cc1 (centres undefined),2%,16.8% (active),–
CCC(c1nc2ccccc2[nH]1)n1c(=O)c(-c2cccs2)nc2ccccc21 (centres undefined),2.5%,–,inactive
COc1ccc(C2C(C#N)=C(N)N(c3ncn[nH]3)C3=C2C(=O)CCC3)cc1 (centres undefined),0.3%,–,inactive
N#C/C(=C\C1=C(N2CCOCC2)C(=C\c2ccccc2)/CC1)C(=O)Nc1ccccc1F,11.3%,127% (active),–
COc1ccc([C@H]2CC(=O)C[C@@H](CCn3cc(CC4CCCC4)nn3)O2)cc1,0.4%,–,inactive
CC1Cc2ccccc2N1S(=O)(=O)c1cccc(C(=O)OCC(=O)N2CCOCC2)c1 (centres undefined),1%,–,inactive
COc1cccc(OC)c1C(=O)NC(=S)NCc1ccco1,0.3%,–,inactive
COc1cc(/C=C2/C(=O)NN(c3ccc(F)cc3)C2=O)cc([N+](=O)[O-])c1O,0.5%,–,inactive
COc1ccc(CCNC(=O)/C(C#N)=C2\N=C(NC(=O)c3cccs3)c3ccccc32)cc1,0.9%,28.9% (active),–
O=C(Cc1nc2ccccc2[nH]c1=O)c1ccc(Cl)cc1,72.3%,347% (active),–
N#CCCN(C(=O)COC(=O)c1ccc2c(c1)OCCO2)c1ccccc1,0.7%,–,inactive
CCc1nc2c(OCC(N)=O)cccn2c1N(C)C(=O)c1ccc(OC)cc1,1.1%,–,inactive
